Structures can show the parent of a compound that is named as a salt. ± gives the standard deviation of the averaged measurements.
System: Escherichia coli ATCC BAA-2469
Assay: percent growth inhibition of drug + antibiotic vs DMSO control; higher = more growth inhibition
Experimental: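 Prestwick drugs tested at 20 uM and 7 uM with an antibiotic at 0.125x MIC (16 mg/L when MIC >128 mg/L) against E. coli ATCC BAA-2469 (NDM-1) in CAMHB, 384-well plates, duplicate runs. Percent growth inhibition was computed from OD600 (24 h minus 0 h) relative to DMSO wells. Drug + DMSO-only wells are also given. […]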

[1] = antibiotic (0.125x MIC): ciprofloxacin, 7 µM
[2] = antibiotic (0.125x MIC): ciprofloxacin, 20 µM
[3] = antibiotic (0.125x MIC): meropenem, 7 µM
[4] = antibiotic (0.125x MIC): meropenem, 20 µM
[5] = antibiotic (0.125x MIC): gentamicin, 7 µM
[6] = antibiotic (0.125x MIC): gentamicin, 20 µM

Work on `CC(=O)OC[C@H]1O[C@@H]([S-])[C@H](OC(C)=O)[C@@H](OC(C)=O)[C@@H]1OC(C)=O.CCP(CC)CC.[Au+]` [Auranofin] yielded a percent growth inhibition [1] of 9.1 ± 0.77%, a percent growth inhibition [2] of 19.5 ± 6.6% and a percent growth inhibition [3] of 7.8 ± 5.3%. For the same compound, the percent growth inhibition [4] was 19.3 ± 14%.
`CN(C)c1ccc(O)c2c1C[C@H]1C[C@H]3[C@H](N(C)C)C(O)=C(C(N)=O)C(=O)[C@@]3(O)C(O)=C1C2=O` [Minocycline hydrochloride] gave a percent growth inhibition [1] of 36.9 ± 6.3%, a percent growth inhibition [2] of 101 ± 3.3% and a percent growth inhibition [5] of 38.6 ± 5.5%. The percent growth inhibition [6] was 84.6 ± 15%.
Compound `O=C1c2c(O)ccc(O)c2C(=O)c2c(NCCNCCO)ccc(NCCNCCO)c21` [Mitoxantrone dihydrochloride] has a percent growth inhibition [1] of 6.59 ± 1.5% and a percent growth inhibition [2] of 52.9 ± 1.9%.
`Oc1c(I)cc(Cl)c2cccnc12` [Clioquinol] was tested, and the percent growth inhibition [1] was 7.92 ± 1.7%, the percent growth inhibition [2] was 61.08 ± 0.34% and the percent growth inhibition [5] was 12.9 ± 5.2%. It also gave a percent growth inhibition [6] of 88.9 ± 10% and a percent growth inhibition [3] of 7.81 ± 2.7%.
`Nc1nc(O)c2ncn(CCC(CO)CO)c2n1` [Penciclovir] gave a percent growth inhibition [1] of 7.81 ± 16% and a percent growth inhibition [2] of -2.9 ± 7.2%.
`C[C@H]1[C@H](NC(=O)/C(=N\OC(C)(C)C(=O)O)c2csc(N)n2)C(=O)N1S(=O)(=O)O` [Aztreonam] was tested, and the percent growth inhibition [1] was 0.0872 ± 14%, the percent growth inhibition [5] was 24.6 ± 5.5% and the percent growth inhibition [6] was 81.2 ± 19%. The percent growth inhibition [3] was 14.9 ± 16%.
`Cc1nnc(NS(=O)(=O)c2ccc(N)cc2)s1` [Sulfamethizole] gave a percent growth inhibition [1] of 9.62 ± 10% and a percent growth inhibition [2] of 4.47 ± 6%.
With `O=C1NCCN1c1ncc([N+](=O)[O-])s1` [Niridazole] the percent growth inhibition [1] was 45 ± 5.1%, the percent growth inhibition [2] was 86.8 ± 14% and the percent growth inhibition [5] was 30.939 ± 0.024%. The percent growth inhibition [6] was 99.9 ± 3.3%, the percent growth inhibition [3] was 42.4 ± 9.2% and the percent growth inhibition [4] was 85.3 ± 15%.
`O=C1OCCN1/N=C/c1ccc([N+](=O)[O-])o1` [Furazolidone] gave a percent growth inhibition [2] of 102 ± 2.7%, a percent growth inhibition [6] of 113 ± 20% and a percent growth inhibition [4] of 113 ± 20%.
For `Cc1cccc(C)c1NC(=O)C1CCCCN1C` (stereo unspecified) [Mepivacaine hydrochloride], the percent growth inhibition [6] was 1.04 ± 3.1%.
Compound `CC[C@H]1OC(=O)[C@H](C)[C@@H](O[C@H]2C[C@@](C)(OC)[C@@H](O)[C@H](C)O2)[C@H](C)[C@@H](O[C@@H]2O[C@H](C)C[C@H](N(C)C)[C@H]2O)[C@](C)(O)C[C@@H](C)CN(C)[C@H](C)[C@@H](O)[C@]1(C)O` [Azithromycin] has a percent growth inhibition [3] of 20.7 ± 7.2% and a percent growth inhibition [4] of 50.1 ± 20%.
`Nc1c2ccccc2nc2ccccc12` [Aminacrine] showed a percent growth inhibition [3] of 13.7 ± 12% and a percent growth inhibition [4] of 40.9 ± 17%.
`CCC[C@@H]1C[C@@H](C(=O)N[C@@H]([C@H]2O[C@H](SC)[C@H](O)[C@@H](O)[C@H]2O)[C@H](C)Cl)N(C)C1` [Clindamycin hydrochloride] showed a percent growth inhibition [3] of 13.3 ± 0.73% and a percent growth inhibition [4] of 42.6 ± 12%.
Work on `CCCCCCCCCCCCCCCC[N+](C)(C)CCN(Cc1ccc(OC)cc1)c1ncccn1` [Thonzonium bromide] yielded a percent growth inhibition [3] of -2.72 ± 5.5% and a percent growth inhibition [4] of 34.1 ± 20%.

Source: the supplement of paper PMC6658780
